Screening results from PubChem.
Luc counter – Kinase-Glo luciferase inhibition (counter-screen); Q27757; Kinase-Glo luciferase, ATP luminescence, 8 min; Potency, µM (highest dose often 38.3 µM), actives largely listed as inhibitors; actives 0.28% (n = 200,000); AID 1379; further: nearly all actives have a fitted effect of over 60% in size
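Kinase-Glo luciferase light output from ATP and luciferin was measured with 10 uM ATP, within the enzyme's linear range. Buffer: 50 mM imidazole pH 7.2, 50 mM KCl, 7 mM MgCl2, 0.01% Tween 20, 0.05% BSA; luminescence read after 8 min at ambient temperature.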
FLuc counter – counter-screen for miR-21 project: firefly luciferase inhibitors or activators. P08659. Potency, µM (series often up to 57.5 µM), usual class: inhibitors. actives 6.9% (n = 360,000). purified FLuc, Km substrates, luminescence inhibition. AID 588342; further: nearly all actives have a fitted effect of over 55% in size
Target sequence (P08659 whole entry, looked up): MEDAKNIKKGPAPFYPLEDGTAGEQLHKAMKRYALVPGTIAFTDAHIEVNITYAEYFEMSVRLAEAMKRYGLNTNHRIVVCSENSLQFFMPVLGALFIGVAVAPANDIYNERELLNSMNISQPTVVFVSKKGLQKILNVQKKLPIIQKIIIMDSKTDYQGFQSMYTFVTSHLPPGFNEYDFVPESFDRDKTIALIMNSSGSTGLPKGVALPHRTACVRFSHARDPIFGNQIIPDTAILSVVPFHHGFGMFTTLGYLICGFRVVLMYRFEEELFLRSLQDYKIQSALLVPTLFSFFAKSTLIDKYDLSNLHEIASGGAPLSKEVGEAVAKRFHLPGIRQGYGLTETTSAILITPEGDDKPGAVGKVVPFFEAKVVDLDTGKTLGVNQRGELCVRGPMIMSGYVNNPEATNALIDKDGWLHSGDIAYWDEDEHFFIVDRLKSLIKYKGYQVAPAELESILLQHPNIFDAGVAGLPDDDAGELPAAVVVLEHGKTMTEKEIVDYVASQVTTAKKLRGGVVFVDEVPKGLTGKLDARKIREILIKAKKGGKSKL
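Biochemical qHTS of compounds, final roughly 60 µM downward over six points, against 10 nM purified firefly luciferase using Km concentrations of substrates (10 uM D-luciferin, 10 uM ATP) in Tris acetate pH 7.5 buffer; luminescence output.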
NPC1 prom act – NPC1 promoter activation; Huh7 NPC1 promoter luciferase reporter, 24 h; Potency, µM (top dose mostly 9.22 µM), hits mostly activators; actives 2.4% (n = 320,000); further: nearly all actives have a fitted effect of over 60% in size
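Huh7 cells stably carrying NPC1 promoter–luciferase, plated in Opti-MEM with 10% FBS for 2 h, were exposed to compound in DMSO for 24 h at 37 °C; luciferase reagent was added for 10 min and luminescence read.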
ELG1 genotoxic – inducers of genotoxicity in HEK293T ELG1-luciferase cells | AID 504466 | HEK293T ELG1-luciferase reporter, luminescence, 16 h | actives 1.3% (n = 330,000) | Potency, µM (titrated, usually from 46 µM), usual class: activators; further: nearly all actives have a fitted effect of over 60% in size
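HEK293T cells expressing luciferase-tagged ELG1 were treated with compound or DMSO for 16 hr at 37°C. Luciferase activity was then read after 30 min with ONE-Glo at room temperature; rising signal flags genetic stress.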
Rab9 promoter act – activators of Rab9 promoter; AID 485297; Huh7 Rab9 promoter-luciferase reporter, luminescence, 24 h; Potency, µM (titrated, usually from 9.22 µM), most hits filed as activators; actives 2.8% (n = 320,000); further: nearly all actives have a fitted effect of over 60% in size
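Using Huh7 cells stably transfected with Rab9 promoter–luciferase, compounds were incubated 24 h at 37 °C, 5% CO2; luciferase luminescence was read 10 min after reagent addition.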
SMN2 splice up – increases expression of the SMN2 splice variant; HEK293 SMN2-luciferase splicing reporter, luminescence, 30-36 h; actives 2.8% (n = 210,000); Potency, µM (highest dose often 46.1 µM), usual class: activators; further: nearly all actives have a fitted effect of over 55% in size
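HEK293 cells carry an SMN2 […]–luciferase reporter in which exon 7 inclusion puts luciferase in frame. Cells were plated 10-12 h before compound addition, then incubated 30-36 h at 37C. ONE-Glo luminescence was read; sodium butyrate at 4.5 mM final served as control.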
Numbers stand for hits; i = inactive; ? = inconclusive; nt = no result shown; [ ] = another dose, or the depositor's remark. A selection: hits, their analogues and other compounds. The true share with any hit is near 7.5%. The call rests on the fitted dose curve; in most records, active means well fitted curve in the direction sought with a large enough effect; inconclusive means small, poorly fitted or top-dose-only effect, or another doubt; inactive means no such curve, though single readings can be large; an effect the other way counts as inactive or inconclusive.

SMILES | Luc counter | FLuc counter | NPC1 prom act | ELG1 genotoxic | Rab9 promoter act | SMN2 splice up
COc1ccc(C)cc1-n1nnc(-c2nc(-c3ccccc3Cl)no2)c1N | nt | i | nt | nt | nt | nt
CCOC(=O)CSc1nnc(NC(=O)c2ccc3c(c2)OCO3)s1 | nt | 1.1µM | i | i | i | nt
O=C(CN1N=C(c2ccc(Cl)cc2)CCC1=O)NCc1ccc(F)cc1 | nt | i | nt | nt | nt | nt
Cc1ccc(-c2nc3ccccc3o2)cc1NC(=S)NC(=O)/C=C/c1ccco1 | i | ? | i | i | i | i
Clc1ccc2nc(CSCc3ccccc3)cn2c1 | i | 7.57µM | 1.58µM | ? | 2µM | 12.6µM
O=C(O)c1ccc(N=N/C(=N\Nc2ccc(C(=O)O)cc2)c2ccccc2)cc1 | nt | 17µM | ? | i | ? | nt
Cc1cc(C)nc(NC(=O)/C=C/c2cccs2)c1 | nt | 13µM | ? | ? | 3.5µM | nt
O=C(Nc1ccc(S(=O)(=O)N2CCCCCC2)cc1)c1[nH]ncc1[N+](=O)[O-] | nt | 17µM | ? | ? | ? | nt
CCOC(=O)CNC(=O)c1cc(C)oc1C | i | i | i | i | i | ?
COc1cccc(CNC(=O)C2Cc3cc(S(=O)(=O)N4CCCCCC4)ccc3N2C(C)=O)c1 (stereo not drawn) | nt | i | nt | nt | nt | nt
O=C(O)Cn1c(SCc2cccc3ccccc23)nc2ccccc21 | i | 17µM | i | i | i | i
O=C(O)c1cccc(S(=O)(=O)NCC2COc3ccccc3O2)c1 (stereo not drawn) | nt | nt | nt | i | nt | nt
Cc1cc(C)c(NC(=O)Cn2nnc3sc4c(c3c2=O)CCC(C(C)(C)C)C4)c(C)c1 (stereo not drawn) | nt | i | nt | nt | nt | i
CC(=O)NCCNc1nc(-c2ccccc2CN(C)C)nc2ccccc12 | i | nt | nt | nt | nt | i
O=C(Nc1cccc(Cl)c1N1CCCCC1)c1ccc2c(c1)OCCO2 | i | i | i | i | i | i
C/C(=N/NC(=O)OC(C)(C)C)c1ccco1 | i | 19µM | ? | ? | 2.5µM | 14µM
COc1ccc(-n2nc(C(=O)NCC(=O)N3CCN(c4ccccc4)CC3)c3ccccc3c2=O)c(OC)c1 | nt | 0.54µM | ? | i | ? | nt
Cc1csc(NC(=O)c2ccco2)n1 | i | i | i | i | i | i
Cn1nnc2c(N3CCN(c4cccc(Cl)c4)CC3)ncnc21 | nt | i | nt | nt | nt | nt
O=C(O)[C@H]1CN(CCCP(=O)(O)O)CCN1 | i | nt | nt | nt | nt | nt
CN1CCN(c2ccc(NC(=O)c3ccco3)cc2Cl)CC1 | nt | 4.8µM | 0.4µM | 8.2µM | 0.63µM | nt
O=C(Nc1ccc(Cl)cn1)c1cccc(S(=O)(=O)N2CCCC2)c1 | nt | i | i | i | i | nt
COc1cccc(C(=O)Nc2ccc3c(c2)C(=O)N(CCC(=O)O)C3=O)c1 | i | 17µM | i | i | i | i
COc1ccc(-c2cc3nc(-c4ccccc4)cc(C(F)(F)F)n3n2)cc1 | nt | i | nt | nt | nt | i
CCOC(=O)C1CCN(C(=O)c2cc(COc3ccc(OC)c4ccccc34)on2)CC1 | nt | 15µM | ? | ? | 3.5µM | nt
SMILES | Luc counter | FLuc counter | NPC1 prom act | ELG1 genotoxic | Rab9 promoter act | SMN2 splice up
O=C(CN1CCN(c2nc(-c3ccccc3)cs2)CC1)Nc1ccc2c(c1)OCO2 | i | i | i | i | i | i
O=C(Nc1ccc2[nH]c(=O)[nH]c2c1)c1ccc([N+](=O)[O-])o1 | nt | i | i | i | i | nt
Cc1cccc(NS(=O)(=O)c2ccc3c(c2)n(C)c(=O)n3C)c1C | nt | i | nt | nt | nt | nt
CCCOC(=O)c1ccc(NC(=O)c2ccoc2C)cc1 | ? | 9.53µM | 3.16µM | i | 1.58µM | ?
Cc1cccc(-n2ncc3c(N(CCO)CCO)ncnc32)c1 | i | 15µM | 3.2µM | ? | 3.5µM | 14µM
Nc1nc(N)c(S(=O)(=O)c2ccccc2)c(Nc2ccc(F)cc2)n1 | nt | i | nt | nt | nt | i
CC(=O)CC(=O)[C@@]1(O)CC[C@@H]2[C@@H]3C=C(C)C4=CC(=O)CC[C@@H]4[C@H]3CC[C@]21C | i | nt | nt | nt | nt | i
Cn1ncc(S(=O)(=O)Cc2ccccc2)c(Br)c1=O | nt | nt | i | nt | i | nt
CCOc1ccc(/C=C/C(=O)c2ccccc2)cc1OC | i | 4.26µM | ? | ? | ? | i
CCOC(=O)N1CCN(C(=O)CSCC(=O)Nc2nc(-c3ccc(-c4ccccc4)cc3)cs2)CC1 | i | i | ? | 2.59µM | ? | i
CC(=O)c1cccc(NC(=O)Nc2ccc(C(=O)N3CCCC3)cc2)c1 | ? | 6.7µM | i | i | i | i
CC(=O)c1sc(Nc2nc3cc4c(cc3s2)OCO4)nc1C | i | 3.8µM | 3.5µM | ? | 2µM | 11µM
